CD40 NFkB inh – inhibitors of CD40-induced NF-kB signaling, primary screen, BL2 cells, luciferase reporter, single point. CD40L-induced, 4 h. inhibition, % at 10 µM. 0.94% of 83,000 active. AID 1053188, 2014;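 active = mean inhibition of at least 50% with a set share of replicates also reaching that level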;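 note: 0% = neutral control wells and 100% = IKK inhibitor VII at 50 µM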
* = called active by the depositor; [ ] = another dose, or the depositor's remark. The entries come from a sample that favours hits as a whole.

SMILES	CD40 NFkB inh
COc1ccc(S(=O)(=O)Nc2ccc3c(c2)C(=O)N([C@H](C)CO)C[C@@H](C)[C@H](CN(C)Cc2ccc(C(F)(F)F)cc2)OCCCC[C@H](C)O3)cc1	26[25 µM]
C[C@H]1CN([C@@H](C)CO)C(=O)c2c(c3ccccc3n2C)-c2ccccc2CO[C@H]1CN(C)S(=O)(=O)c1ccccc1	25
C[C@@H]1CN([C@@H](C)CO)C(=O)c2cc(NC(=O)Nc3ccc(C(F)(F)F)cc3)ccc2O[C@@H](C)CCCCO[C@@H]1CN(C)CC1CCCCC1	12[25 µM]
COc1ccc(S(=O)(=O)N(C)C[C@H]2Oc3ccc(NC(=O)Nc4ccc(C(F)(F)F)cc4)cc3C(=O)N([C@@H](C)CO)C[C@H]2C)cc1	61*[25 µM]
COc1ccccc1C(=O)COC(=O)c1ccc(-n2cnnn2)cc1	-23
COc1ccc(C(=O)/C=C/C(=O)N(CC(=O)NCCC(C)C)Cc2cccs2)c(O)c1	90*
COc1ccc2c3c([nH]c2c1)[C@@H](CO)N(C(=O)Nc1ccc(F)cc1)CC31CCN(C(=O)Cc2ccncc2)CC1	-9[25 µM]
COc1ccc(C(=O)C=Cc2ccc(OCc3ccccc3)c(OC)c2)cc1OC	-16
CC(=O)N(C)C[C@@H]1Oc2ncccc2C(=O)N(C)C[C@@H]1C	0
O=C(c1nc2nc(-c3ccccc3)cc(C(F)(F)F)n2n1)N1CCOCC1	17
COc1cccc(NC(=O)CC2C(=O)NC3CCCCC3N2C(=O)c2ccccc2)c1 (centres undefined)	3
C[C@@H]1CN([C@H](C)CO)C(=O)c2cc(NC(=O)CCCN(C)C)ccc2O[C@@H](C)CCCCO[C@@H]1CN(C)S(=O)(=O)c1ccc(Cl)cc1	7
Cc1cc(C(=O)COc2cccnc2[N+](=O)[O-])c(C)n1Cc1ccco1	-20
CC(=O)Nc1ccc([N+](=O)[O-])cn1	-2
N#C[C@H]1[C@H](c2ccc(C#Cc3ccccc3F)cc2)[C@H](CO)N1C(=O)C1CC1	63*[25 µM]
O=C(CN1CCN(Cc2ccccc2Cl)C1=O)NC1CCCCCCC1	11
CC(C)CN(C(=O)COC(=O)c1cnc(Cl)c(Cl)c1)c1c(N)n(Cc2ccccc2)c(=O)[nH]c1=O	41
O=C(CSc1nc2[nH]ncc2c(=O)[nH]1)Nc1ccccc1C(F)(F)F	2
Cc1ccc(S(=O)(=O)N(C)C[C@H]2OCCCC[C@H](C)Oc3ccc(NS(=O)(=O)c4ccc(Cl)cc4)cc3C(=O)N([C@H](C)CO)C[C@H]2C)cc1	11
Cc1cc(C)c2c(c1)SC1=NC(c3ccccc3)(C(F)(F)F)NC(=O)N12 (centres undefined)	50*
CC(=O)c1cccc(NC(=S)N2CCC(Cc3ccccc3)CC2)c1	-2
CCS(=O)(=O)c1c([N+](=O)[O-])ncn1C	95*
N#C[C@@H]1N[C@H](CO)[C@@H]1c1ccc(C#CC2CCCC2)cc1	-10
O=C(/C=C/c1ccc([N+](=O)[O-])cc1)Nc1ncc([N+](=O)[O-])s1	92*
CCOC(=O)c1nnn(-c2nonc2N)c1CSc1ccccc1	8
SMILES	CD40 NFkB inh
COc1cccc(-c2ccccc2[C@H]2[C@@H](C#N)N(C(=O)c3ccccn3)[C@@H]2CO)c1	-9[25 µM]
c1ccc2sc(-c3ccc4c(c3)OCO4)nc2c1	53*
Nc1nc2c(F)cccc2s1	0
CN(Cc1cccnc1)C(=O)c1ccc2nc(Cc3ccccc3F)oc2c1	-57
O=C(O)CCC(=O)NCC1OCCc2ccccc21 (centres undefined)	7
CCOC(=O)c1ccc2c(c1)nc(C1CCN(S(=O)(=O)c3cccs3)CC1)n2CC	3
O=C1C(=Cc2cccc(F)c2)Cc2ccccc21	-137
Cc1ccc(CN2CC(C(=O)Nc3ncc(C)s3)CC2=O)cc1 (centres undefined)	78*
O=c1oc(-c2cccnc2)nc2ccccc12	-4
CO[C@@H]1CN(C)C(=O)c2ccc(NC(=O)c3cccc(F)c3)cc2OC[C@@H](C)NC[C@H]1C	1[25 µM]
Cc1ccc(S(=O)(=O)N2CCN(C(=O)c3ccccc3OCc3c(C)noc3C)CC2)cc1C	15
O=C(c1ccc(-c2ccc(Cl)cc2)o1)N1CCN(c2ccc([N+](=O)[O-])cc2Cl)CC1	49*
COCCCNS(=O)(=O)c1ccc(Cl)c(C(F)(F)F)c1	5
Cc1cc(OCCN2CCCCC2)nc2ccccc12	-24
CO[C@@H](CN(C)S(=O)(=O)c1ccc(Cl)cc1)[C@H](C)CN(Cc1ccccc1Cl)[C@@H](C)CO	34*
NNC(=O)CNC(=O)c1ccc(F)cc1	7
COc1cn(-c2ccccc2)nc1C(=O)Nc1ccccc1	-76
CCc1ccc(C(=O)COC(=O)CNC(=O)C2CCCCC2)cc1	66*
C[C@@H]1CN([C@@H](C)CO)C(=O)c2c(c3ccccc3n2C)-c2ccccc2CO[C@H]1CN(C)S(=O)(=O)c1ccccc1	18
O=C1CCN(Cc2ccc(Cl)cc2Cl)C(=O)N1	6
O=C(CN1C(=O)c2ccccc2S1(=O)=O)Nc1ccccn1	7
Cc1nc(C(F)(F)F)c(C(=O)N=CN(C)C)s1	13
c1ccc2[nH]c(-c3cscn3)nc2c1	-58
N#C[C@@H]1[C@H](c2ccc(C#Cc3ccccc3F)cc2)[C@@H](CO)N1C(=O)C1CCC1	81*
O=C(CC1CC1)N1[C@H](CO)[C@H]2c3ccccc3N(S(=O)(=O)c3ccccc3F)C[C@H]21	12[25 µM]
SMILES	CD40 NFkB inh
O=C(NCc1ccccn1)C1CCCN(S(=O)(=O)c2ccccc2)C1 (centres undefined)	26*
O=[N+]([O-])c1ccc(C=CC=Cc2ccccc2)cc1	3
COC(=O)CCCNc1ncccc1[N+](=O)[O-]	7
CC(C)(C)C(=O)COC(=O)c1ccc(N)c([N+](=O)[O-])c1	-65
OCc1ccc(O)c2ncccc12	29
O=C(Nc1ccc2c(c1)OCCO2)c1cc2ccccc2o1	33
CS(=O)(=O)c1ccc(C(=O)OCC(=O)NC(=O)C2COc3ccccc3O2)cc1[N+](=O)[O-] (centres undefined)	95*
COCc1c(Br)c(C)nc(OCC(=O)O)c1C#N	-4
CCOC(=O)Cn1cc([N+](=O)[O-])c(OC)n1	12
CCOc1ccc(C(=O)COC(=O)C2CCN(c3ccc(C(F)(F)F)cn3)CC2)cc1	6
CCn1cnc2c1c(=O)n(Cc1csc(-c3ccccc3)n1)c(=O)n2Cc1ccccc1	-14
O=C(O)CC1(CC(=O)NCc2ccc(-c3cccs3)cc2)CCCCC1	4
N#C[C@@H]1[C@@H](c2ccc(C#Cc3ccccc3F)cc2)[C@H](CO)N1C(=O)C1CCC1	-29
O=C(O)c1cc(-c2ccccc2)c(N2CCOCC2)s1	8
COc1ccc(NC(=O)CCCc2nc3ccccc3c(=O)[nH]2)cc1Cl	16
C[C@@H]1CN([C@H](C)CO)C(=O)c2ccccc2-c2ccccc2CO[C@@H]1CN(C)C(=O)c1cc(Cl)cc(Cl)c1	66*[25 µM]
CCOC(=O)c1[nH]c(=S)n(-c2ccccc2)c1C(=O)OCC	22
CC(C)(C)[S@](=O)N1Cc2cc(C(=O)NCC(F)(F)F)nc(-c3cccc(-c4cccc(F)c4)c3)c2[C@@H]1CCO	80*[25 µM]
Cc1ccc(OCC(=O)N2CCc3ccccc3C2)cc1C	-13
Cc1cc(=O)[nH]c(SCC(=O)Nc2cc(S(=O)(=O)N(C)C)ccc2Cl)n1	5
N#C[C@H]1[C@H](c2ccc(C#Cc3ccccc3F)cc2)[C@H](CO)N1C(=O)C1CCC1	-3
Cc1ccc(NC(=O)CNC(=O)c2ccc(Oc3ccccc3)cc2)nc1	-20
Cc1cc(C)n(CCc2nc(-c3ccc(C(C)(C)C)cc3)cs2)n1	22
CC(=O)OC(COC1C[C@@H]2CC[C@@]1(C)C2(C)C)C[N+]1(C)CCCCC1 (some centres undefined)	7

Compound activity deposited in PubChem by Broad Institute.
